Screening results as filed in PubChem BioAssay.
KB-3-1 cytotox: KB-3-1 parental cell cytotoxicity; 400,000 tested, 1.4% active; Potency, µM (series often up to 46.1 µM), actives largely listed as cytotoxic; KB-3-1 viability, CellTiter-Glo ATP luminescence, 72 h; also: nearly all actives have a fitted effect of over 60% in size
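Multi-concentration cytotoxicity screen in KB-3-1 cells grown in DMEM lacking phenol red with 10% FBS. After 72 h at 37 °C with compound, ATP-dependent luminescence was recorded.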
HT1080-NT tox: kills 2HG-producing HT-1080-NT fibrosarcoma cells; HT-1080-NT fibrosarcoma viability, CellTiter-Glo ATP luminescence, 48 h; 360,000 tested, 1.6% active; Potency, µM (top dose mostly 46.1 µM), for inactives: at the highest dose activity, negative = less viability, hits mostly cytotoxic;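 also: NT is the 2HG producing partner of a matched IDH1 knockdown line; 0% = DMSO-treated cells and -100% = media-only wells without cells; nearly all actives have a fitted effect of over 55% in size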
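HT-1080-NT fibrosarcoma cells (2HG-overproducing), 750 cells/well in RPMI with 5% FBS, dosed after 2 h and incubated 48 h at 37C. CellTiter-Glo luminescence normalized to DMSO and no-cell wells; concentration-response curves fitted and classed.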
DT40 TDP1 no CPT: qHTS for Inhibitors of human tyrosyl-DNA phosphodiesterase 1 (TDP1): qHTS in cells in absence of CPT; DT40 Tdp1-/- hTDP1 cells, no CPT, ATP luminescence, 48 h; Potency, µM (doses to about 46.2 µM), for inactives: top-dose activity change, negative = growth inhibition, usual class: inhibitors; 420,000 tested, 15% active; AID 686978, 2013; also: nearly all actives have a fitted effect of over 55% in size
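Growth of hTDP1-complemented DT40 Tdp1-knockout cells is measured by ATP luminescence after at least 48 hr compound exposure at 37 °C, with DMSO substituting for the 20 nM CPT used in the parallel screen.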
HT1080 IDH1KD tx: kills HT-1080 cells with IDH1 knockdown. HT-1080 IDH1 knockdown viability, ATP luminescence, 48 h. Potency, µM (doses to about 46.1 µM), for inactives: top-dose activity, negative = toxicity, usual class: cytotoxic. 360,000 tested, 2% active. AID 686971;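 also: 0% = DMSO wells and -100% = cell-free medium wells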
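Knockdown cells (IDH1KD HT-1080) received compounds 2 h after plating at 750 cells/well and were kept 48 h at 37 °C in 5% FBS RPMI. A CellTiter-Glo luminescence read gave % activity for curve fitting.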
TDP1 cell CPT: DT40-hTDP1 cell growth loss with CPT. chicken DT40 Tdp1-/-;hTDP1 cells + 20 nM CPT, ATP luminescence, 48 h. Potency, µM (highest dose often 46.2 µM), for the others: at the top dose activity change, negative = growth inhibition, actives largely listed as inhibitors. 420,000 tested, 12% active. AID 686979; also: nearly all actives have a fitted effect of over 55% in size
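Cell growth measured by CellTiter-Glo luminescence after a minimum 48 h, 37 C compound exposure with 20 nM CPT in Tdp1-knockout DT40 cells stably expressing hTDP1, seeded 400/well; qHTS titration format.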
KB-V1 MDR tox: kills drug-selected multidrug resistant KB-V1 cells. 400,000 tested, 3.4% active. KB-V1 MDR cells viability, CellTiter-Glo, 72 h. Potency, µM (highest dose often 46.1 µM), hits mostly cytotoxic; also: nearly all actives have a fitted effect of over 60% in size
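KB-V1, DMEM (no phenol red) + 10% FBS; cpd pin-transferred, titration series; 72 h, 37 degrees C; CellTiter-Glo, luminescence. Data normalized, curve-fit.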
The depositor's hits bear a star. Only some compounds are listed: those with a hit (about 19% of all), similar ones and a draw of the others. Calls follow the shape of the dose curve; as a rule, active = well fitted curve in the direction sought with a large enough effect; inconclusive = small, poorly fitted or top-dose-only effect, or another doubt; inactive = no such curve, though single readings can be large; an effect the other way counts as inactive or inconclusive. Unless noted, % is scaled to controls: 0 for no effect and ±100 for the full control effect; potency is read from the fitted curve at half-maximal effect.

For O=C(N/N=C/c1c(O)ccc2ccccc12)c1ccc(Br)o1 the results were KB-3-1 cytotox inconclusive, HT1080-NT tox inconclusive, DT40 TDP1 no CPT 4.61µM*, HT1080 IDH1KD tx 5.8µM*, TDP1 cell CPT 5.17µM* and KB-V1 MDR tox inconclusive.
Cc1ccc2oc(C(=O)N(Cc3ccncc3)CC3CCCO3)c(C)c2c1 (stereo unspecified) was read as KB-3-1 cytotox inactive, HT1080-NT tox -9.8%, DT40 TDP1 no CPT inconclusive, HT1080 IDH1KD tx -6.8%, TDP1 cell CPT inconclusive and KB-V1 MDR tox inconclusive.
For CCc1ccc(NC(=O)C(C)n2nnc3sc(-c4ccccc4)cc3c2=O)cc1 (stereo unspecified) the results were KB-3-1 cytotox inactive, DT40 TDP1 no CPT inconclusive, TDP1 cell CPT inconclusive and KB-V1 MDR tox inactive.
CCN(Cc1ccccc1)C(c1ccccn1)c1nnnn1C1CCCCC1 (stereo unspecified) was read as KB-3-1 cytotox inactive, HT1080-NT tox 11.5%, DT40 TDP1 no CPT inconclusive, HT1080 IDH1KD tx 12.6%, TDP1 cell CPT inconclusive and KB-V1 MDR tox inconclusive.
CCOCCCn1c(SCC(=O)Nc2ccc(C(C)C)cc2)nc2c(sc3ccccc32)c1=O was read as KB-3-1 cytotox inactive, DT40 TDP1 no CPT inconclusive, TDP1 cell CPT -23.2% and KB-V1 MDR tox inactive.
`Cc1ccc(S(=O)(=O)NC(=O)C2(C)CCN2C(=O)C2(c3ccc(Cl)cc3)CCC2)nc1` (stereo unspecified) gave KB-3-1 cytotox inactive, HT1080-NT tox -18.2%, DT40 TDP1 no CPT -28.6%, HT1080 IDH1KD tx 14.8%, TDP1 cell CPT inconclusive and KB-V1 MDR tox inactive.
`CCOC(=O)c1ccccc1NC(=O)CN1CCCN(Cc2cccc(Cl)c2)S1(=O)=O` gave KB-3-1 cytotox inactive, DT40 TDP1 no CPT inconclusive, TDP1 cell CPT inconclusive and KB-V1 MDR tox inactive.
Screening CCOC(=O)[C@]12CCCC=C1N(Cc1cccc3ccccc13)C(=O)[C@H](CC(=O)N1CCCC1)C2 returned KB-3-1 cytotox inactive, HT1080-NT tox -9.6%, DT40 TDP1 no CPT 20.6µM*, HT1080 IDH1KD tx -9.8%, TDP1 cell CPT inconclusive and KB-V1 MDR tox 9.2µM*.
Screening CC(C)N(C)c1ncnc2c1ncn2[C@H]1CN(Cc2ccc(-c3ccccc3)cc2)C[C@@H](CO)O1 returned KB-3-1 cytotox inactive, HT1080-NT tox 23.1µM*, DT40 TDP1 no CPT 6.51µM*, HT1080 IDH1KD tx inconclusive, TDP1 cell CPT 7.31µM* and KB-V1 MDR tox inactive.
For Cc1ccc(Cn2c(SCc3ccc(C(=O)O)cc3)nc3cccnc32)cc1 the results were KB-3-1 cytotox inactive, DT40 TDP1 no CPT -9.9%, TDP1 cell CPT -27.1% and KB-V1 MDR tox inactive.
Cc1ccc(C(=O)N2CCN(Cc3ccc4c(c3)OCO4)CC2)c(Cl)c1 was read as KB-3-1 cytotox inconclusive, HT1080-NT tox -10.4%, DT40 TDP1 no CPT 16.4µM*, HT1080 IDH1KD tx 16.4µM*, TDP1 cell CPT 8.2µM* and KB-V1 MDR tox inactive.
Screening CC1Cc2cc(S(=O)(=O)NCc3ccc(Cl)cc3)ccc2N1C(=O)C1CCC1 (stereo unspecified) returned KB-3-1 cytotox inconclusive, DT40 TDP1 no CPT 13µM*, TDP1 cell CPT 23.1µM* and KB-V1 MDR tox inactive.
For CCN(CC)c1ncnc2c1ncn2[C@H]1CN(Cc2ccncc2)C[C@@H](CO)O1 the results were KB-3-1 cytotox inactive, HT1080-NT tox -2.6%, DT40 TDP1 no CPT inconclusive, HT1080 IDH1KD tx -14.9%, TDP1 cell CPT -8.8% and KB-V1 MDR tox inactive.
`CC(C)(C)N(Cc1ccccc1)C(=O)c1cc2ccccc2o1` gave KB-3-1 cytotox inactive, HT1080-NT tox 2.7%, DT40 TDP1 no CPT 11.6µM*, HT1080 IDH1KD tx 2.9%, TDP1 cell CPT inconclusive and KB-V1 MDR tox inactive.
For Cc1ccc(NC(=O)c2ccc3c(O)c(S(=O)(=O)c4ccc(Cl)cc4)c(=O)[nH]c3c2)cc1 the results were KB-3-1 cytotox inactive, DT40 TDP1 no CPT 0.2%, TDP1 cell CPT 0.1% and KB-V1 MDR tox inactive.
